# Results taken from PubChem BioAssay AID1508600 (Functional Genomics Laboratory (NCATS/FGL), 2020).
# Hit rate of the full screen: of about 53,000 sequences, about 3,700 (7%) were called active. Shown is part of a subset that was picked to be rich in actives. Unmarked numbers belong to inactive results.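 Rule for the calls: active = gene knockdowns whose robust z-score for IL-1 alpha signal is at least 2 or at most -2, so actives lie on both sides; inactive = the rest.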
# Assay: Components of the Cytosolic LPS Sensing Pathway: Gene Identification via Genome-wide siRNA Screen;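 note: robust z of the log signal after scaling to non-targeting control siRNA wells of the plate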
# Details: RAW264.7 macrophages, IL-1a HTRF, actives lie on both sides, screened at 100 nM (by protocol), cells primed 5 h with Pam3CSK4 first
# How it was run: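 Supernatant IL-1a by HTRF from RAW264.7 cells primed with Pam3CSK4 (5 hours) and transfected with LipidA (24 hour) after 48h siRNA knockdown at 100 nM; cell viability checked with CellTiter-Glo.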
row,Sequence,z-score
1,GGAAAAAGACUUCUAUCACTT against Ly6g6g,-2.03 (active)
2,GGCUGGAUGUAGAAAAUAUTT against Aspm,-2.1 (active)
3,GGACAUCUCCUUGAUCUUGTT against Slc1a5,-0.95
4,GCUGGGCUACAAUACAUAUTT against Fgf3,-0.0573
5,CGGUCAUUAAAACUUACAGTT against Hells,2.69 (active)
6,GGCCAAUAAUGUGUUUCGUTT against Cmpk2,-0.632
7,CCCACUUACUUUUGAUGUUTT against Uba1,-0.232
8,GGGCUUAUGGAGUUGUAAATT against Avpi1,-0.633
9,CCGUCAUCCGAGCAAUCAGTT against Kcnq5,-0.248
10,GGAGAAGUUCCCUAACAUGTT against Ppan,-1
11,GGUAUGACUUGCUCUUUAUTT against Rnpep,-0.881
12,GGAUAUUCACUUUCAUAUGTT against Gulp1,1.25
13,GGAUAAGUGGUCUGCACUATT against Ube2c,-0.412
14,GCUUUAUUAACCCAUCAAATT against Wdr78,-0.136
15,GGCAUGGAAUCUGUUGUACTT against Olfr603,2.45 (active)
16,GCAAGAAGGUUAUUCUAUATT against Atxn3,0.399
17,GCCGUUAAACAGUUCUCCCTT against Cyb561a3,-0.455
18,GCAUAUCCUAAACACUGUUTT against Pqlc3,-0.966
19,GUCAAAGCACCAUUUGAGUTT against Vmn1r8,-0.842
20,GCUAUGAAGAAAAAUCGGATT against Mettl21e,0.362
21,GUUCCCUGCCUGGCAGAAUTT against Foxd2,3.8 (active)
22,CGAAGAUAUUACUAUUCUGTT against Lama2,1.65

row,Sequence,z-score
1,GCUGUCUCUACGUUGGAGATT against Adamts2,0.145
2,GGUCAUCAACGUGCUAGAGTT against Nucb1,-1.3
3,GGCUGUGUGAGUCUGCUCATT against Ankrd55,-0.0408
4,GAUCCCUGGAUUGUGGAGUTT against 2310057N15Rik,0.26
5,GGAUGUUGGUACUUUUUGATT against Pwp1,-0.254
6,CCACCUGAAUCAUUACUCATT against Rdh19,-3.29 (active)
7,GGCUUUAAAGAAUGAUUCATT against Cfap97,0.197
8,GGCAAUGCUGUCCUACUAUTT against Map2k5,-1.19
9,GGAUGGUAACCAUCAUAUUTT against Vmn1r54,-0.887
10,GCUGUACGUUUGCACAUUCTT against Rc3h1,-2.87 (active)
11,GCAUUCAGAAAUUGAGGGUTT against Sin3b,-0.0974
12,CCGACAGCUCUAAAGGAACTT against Celf6,0.838
13,GCAAUACGAAGGCGAAAGCTT against P3h4,-1.68
14,GCUUUGAAAUCUGAAUCAGTT against Terf2,2.06 (active)
15,GGAUGAGUUUUUAAAGUCATT against Otop2,-0.883
16,GGUGGACAAGUUCAAAGCCTT against Atg4d,-1.56
17,GCCGUACUUCGUCAAGCUATT against Ung,0.395
18,GGACCAUGUGACAAAGCCUTT against Fam131b,2.16 (active)
19,GGACUUUCGUCGUACUCGUTT against Terf1,-1.73
20,CGGUUAAAAGCCCUCAGCATT against Olfr592,-1.41
21,GCUCUGCUCUUCUGAAGCATT against Dohh,-2.42 (active)
22,GGUGGAAGGCUUUUUCUACTT against Olfr1104,1.63

row,Sequence,z-score
1,GGUCCAUUGCUAAAGACUGTT against Tcf19,0.0971
2,GGAGACUGUGGAUUUAAUUTT against Sult1a1,2.07 (active)
3,GGAGUAACAACACAACAUUTT against Mab21l1,1.43
4,GGAACAUUUUGGAAAUGACTT against Fbxo25,-0.625
5,GGAGGCUAUCAGAAGCAUCTT against C130021I20Rik,0.762
6,GGCAUUUCUUUCACUAGCUTT against Olfr618,0.833
7,GCUUGUGCGAGUGUUGGAUTT against Has1,2.21 (active)
8,GGUCUCUUUCAUGCUCGCATT against Agr3,3.06 (active)
9,GGCCAACUUCCUUUUUAAATT against Tomm40,-0.0619
10,GGAAGUUCAUCAUGAUAUCTT against Cxadr,-0.108
11,GCUAUAACCUCACCGAGAATT against Tedc2,2.09 (active)
12,GGUUUUUGUCCCAUCUUGGTT against Zc3h12d,0.228
13,GCAUGUAGACUACAACGUGTT against Myoz1,-1.27
14,CGAUUACUGAACACUAUAUTT against Metap1,1.94
15,GCUAUGGGUAAACUUUUUGTT against Olfr354,0.905
16,GCCGUAGGUUAGAGAAUCGTT against Nxnl1,-0.348
17,GGAUCAGUAGCAUUAACAATT against Tcf7l2,0.414
18,GGAGGAAAGAAAAGAUCCATT against Tie1,-0.102
19,GCUUCAUGCACGGUUCUAUTT against Cib2,1.65
20,CCAGCUAGUGAUGUCAAAATT against Bri3bp,-0.0406
21,GGAGUCCUUUAAGAUUAUATT against Pex13,1.3
22,GGCAAUUCUCUGUAUCCACTT against Cyp2d34,-0.358

row,Sequence,z-score
1,GGAGUUGAGGUGAUUAUCUTT against Olfr1222,-2.33 (active)
2,GGUUUUCUUUUCUUCUGCCTT against Aar2,-1.11
3,GCACAUAAAAUGCUCACUGTT against Rgr,-0.084
4,CCUGUACAUUGUGUAAUGUTT against Pcdh8,0.0925
5,CGUAUUCCAUGGUUUCCUATT against Whrn,0.111
6,GCUGAAUGAUAUGGAACCUTT against Vapa,-1.76
7,GAGACACUUGUGCUGUAGGTT against F730035P03Rik,0.108
8,GGACCUGUGUGCUGAGUUGTT against Matn4,-1.59
9,GGUGAGCAAAGCCAAGAAGTT against Sgpl1,-1.42
10,ACGAUAUGUUGACCUUGGCTT against Cyp2c67,-0.274
11,GGGAUAGUGUAAGUUAGUUTT against Dppa4,-0.0875
12,GGUGUUAACAAAAUGUACCTT against Phyh,2.54 (active)
13,GGAUUUCUCUGCCUGUACUTT against Gdpgp1,0.37
14,AAUUCUGGACGAGGAGCAUTT against Abcc5,3.22 (active)
15,GGGCUUUCUUGGUUUUAUCTT against Depp1,-0.377
16,GGUAGUAGUAAGCCAUAAATT against Exoc8,0.736
17,GGAAGUGAGAUGUCACUGATT against Ssc5d,0.841
18,CCUAUCAUAACGGUGAUAATT against Ddb1,-0.423
19,CGAAACUUACCAGGAGUCGTT against Ttyh2,-2.31 (active)
20,GGAACCAUGAAAUAAAUGUTT against Acad8,0.684
21,GCUGAGUCCAUUGAAGAAGTT against Pebp4,0.255
22,GGCACCCAUUCCUAAAAUGTT against Hmgn5,-0.929

row,Sequence,z-score
1,GGAUAUGACUAGGUGAAUUTT against Ebf3,-1.04
2,GGACCGGUUUAUUUGGCGGTT against Mmp2,3.43 (active)
3,GCACUGUGAAUUUGUCAUUTT against Umps,1.22
4,GGGUGAGCAGUACAUUCAATT against Plekhg6,2.73 (active)
5,GGAAAAAUGGAAACCUAAGTT against Nipal3,1.16
6,CGGAUACAAUUUCUGACCGTT against Zdhhc23,-0.163
7,CCAUAGCUCUGGAAUGGUGTT against Kcnt1,-2.59 (active)
8,GGCCCAAGCUCAACACAAUTT against Aida,2.31 (active)
9,GCUUGCUGACCUGAAGUGATT against Krt17,0.262
10,GGAUGAGCAGAAAUGUGUATT against Plekho2,0.931
11,CCCGAAUUGACAACAUCGUTT against Olfr855,0.566
12,CCUUUCAUACCUUAGGUUATT against Slc25a44,-0.42
13,GCAUCCCAGAUAUUGAGCATT against Arrdc1,2.52 (active)
14,CCUACGUCCAGUAGUGCAGTT against Ahdc1,1.43
15,GGUAAGGUUACAGCACUGATT against Chac2,-0.489
16,GGCAAAAUCCCAUACGAAATT against Itk,0.0298
17,GGGUCCCUAAGCAUGUUCCTT against Slfn10-ps,0.618
18,GGAUGAGGACACCAUUGAUTT against Sumo3,0.723
19,GGCAGAAAAUUGUUCUUAUTT against Cpt1a,-1.49
20,GGGAUGGACAAGUUGUACUTT against Renbp,-0.101
